# Experimental data taken from PubChem BioAssay AID687020 (Broad Institute, 2013).
# Among all 1,400 compounds or so, about 100 (7.1%) were called active. The rule behind the calls is not given here. These entries were drawn from the full list. Measured potencies and affinities stand elsewhere.
# Experiment: viability loss in Vero cells – cell-based, plate reader, cherry-pick samples, cytotoxicity control, dose response (AID 687020);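 note: compounds incubated with cells for three days before luminescence read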
# Conditions: series mostly up to 19.5 µM
row,Compound,outcome
1,O=C(CN1CCN(Cc2ccccc2)CC1)NNC(=O)c1ccccc1,inactive
2,CCCNC(=O)C(Cc1ccc(I)cc1)NC(=O)c1ccc(C#N)cc1 (stereo not given),inactive
3,Cc1ccnc(NC(=O)C(Cc2ccccc2)NC(=O)c2ccccc2)c1 (stereo not given),inactive
4,Cc1cn([C@H]2C[C@H](O)[C@@H](CNCc3ccc4ncccc4c3)O2)c(=O)[nH]c1=O,inactive
5,CCOc1ccc(N(CC(=O)Nc2cccc(C)c2)S(C)(=O)=O)cc1,inactive
6,CCN(CC)S(=O)(=O)c1ccc(NC(=O)COC(=O)CNC(=O)C2CCCCC2)cc1,inactive
7,CCCc1cc(=O)oc2c(C)c(OCC(=O)N3C[C@H]4C[C@@H](C3)c3cccc(=O)n3C4)ccc12,inactive
8,Cc1c(C)c2c(OCC(=O)N3CCC(O)CC3)cc3c(c2oc1=O)CCC(C)(C)O3,inactive
9,C[C@@H]1CN([C@H](C)CO)C(=O)c2cc(NC(=O)Nc3ccc(C(F)(F)F)cc3)ccc2O[C@@H]1CN(C)Cc1ccccc1,inactive
10,COc1ccccc1N1CCN(C(=O)c2cc(S(=O)(=O)N3CCCCC3)ccc2C)CC1,inactive
11,CC(C)(C)OC(=O)C(Cc1ccc(OC(C)(C)C)cc1)NC(=O)CNC(=O)OCc1ccccc1 (stereo not given),inactive
12,O=C(Nc1ccn(CC(=O)N2CCN(c3ccccn3)CC2)c(=O)n1)OCc1ccccc1,inactive
13,Cc1cccc(NC(=O)c2cccc(S(=O)(=O)N(C)C3CCCCC3)c2)n1,inactive
14,CCCC/C=C/c1cccc2nncn12,inactive
15,COc1cccc(-c2nc3nc(C)cc(C)n3c2NC2CCCC2)c1,inactive
16,CCC(=O)Nc1cc(C(=O)OCc2ccc(C(=O)Oc3ccccc3)cc2)ccc1C,inactive
17,O=C([C@@H]1[C@@H](CO)[C@@H]2Cn3c(cccc3=O)[C@H]1N2C(=O)CC1CC1)N1CCCCC1,inactive
18,CCCCNC(=O)c1onc(CS(=O)(=O)c2ccccn2)c1C(=O)NCCCC,inactive
19,COc1ccc([C@H]2/C=C\CN(C(=O)c3ccc(C)cc3)[C@@H](C)C(=O)N2Cc2ccc(F)cc2)cc1,inactive
20,O=C(N[C@H](Cc1ccccc1)C(=O)NC1CCCCC1)[C@H]1O[C@@H](n2ccc(=O)[nH]c2=O)[C@H](O)[C@@H]1O,inactive
21,COC(=O)c1ccc2nc(C3CCCCC3)c(Cc3ccccc3OC)n2c1,inactive
22,COC(=O)c1ccc2nc(-c3ccc(C#N)cc3)c(Cc3cccc(F)c3)n2c1,inactive
23,CCN1CCN(CCc2nc3cc(NC(=O)COc4ccc(Cl)cc4)ccc3n2C)CC1,inactive
24,CCN1C(=NCCc2c[nH]c3ccccc23)N[C@@H](c2ccccc2)[C@H](C(=O)OC)[C@H]1C,inactive

row,Compound,outcome
1,NCc1csc(NC(=O)Nc2cccc(Cl)c2)n1,inactive
2,COC(=O)[C@]12CCCCC=C1N(Cc1cccc3ccccc13)C(=O)[C@H](CC(=O)N1CCOCC1)C2,inactive
3,COC(=O)[C@]12CCCCC=C1N(Cc1cccc3ccccc13)C(=O)[C@H](CC(=O)NCCC(C)C)C2,inactive
4,COc1ccc(S(=O)(=O)Nc2ccc3c(c2)C(=O)N([C@@H](C)CO)C[C@H](C)[C@H](CN(C)C(=O)Nc2ccc(C(F)(F)F)cc2)OCCCC[C@H](C)O3)cc1,inactive
5,CC(NC(=O)CN1CCCC1)c1ccccc1 (stereo not given),inactive
6,Cc1cc(C)c2[nH]c(C(=O)Nc3ccc4c(c3)OCO4)cc2c1,inactive
7,Cc1cccc(OCCn2c(=O)n(C)c3ccccc32)c1,inactive
8,Cc1c(C)c2cc(Cl)c(OCC(=O)NCCCN3CCCC3=O)cc2oc1=O,inactive
9,Cc1oc2cc3oc(=O)c(CCC(=O)NCCCn4ccnc4)c(C)c3cc2c1C,inactive
10,COc1ccc(CN(CCC(c2ccccc2)C2CCOC(C)(C)C2)C(C)=O)cc1 (stereo not given),inactive
11,Cc1cccc(C(=O)NC2CCN(CC(=O)Nc3cccc(Cl)c3)CC2)c1,inactive
12,Cc1ccc(C2(C)NC(=O)N(CC(=O)Nc3ccccc3C(=O)NC3CCCC3)C2=O)cc1 (stereo not given),inactive
13,O=S1(=O)CCOCCCN1Cc1ccccc1Br,inactive
14,CN1C(=O)c2cc(NC(=O)Cc3cccs3)ccc2OC[C@@H]2O[C@H](CC(=O)NCC3CCCCC3)CC[C@H]21,inactive
15,CC(=O)N1CC2(C1)[C@H](c1ccc(-c3ccc(C#N)cc3)cc1)[C@@H](CO)N2C(=O)C1CC1,inactive
16,CCCCN1C(Nc2ccccc2)=NC[C@@H]1Cc1ccccc1,inactive
17,O=C(Nc1ccccc1)c1ccccc1CSc1ccccc1,inactive
18,O=S(=O)(c1cccc(C(F)(F)F)c1)N1CCN(CC(O)COCc2ccccc2)CC1 (stereo not given),inactive
19,O=C(Cc1cccc(C(F)(F)F)c1)Nc1ccc(S(=O)(=O)N2CCCC2)cc1,inactive
20,CC1(C#N)c2ccccc2C(Br)=CN1C(=O)c1ccccc1 (stereo not given),inactive
21,COc1ccc(NC(=O)C2CCC(CNS(=O)(=O)c3cccs3)CC2)cc1OC (stereo not given),inactive
22,O=C1Nc2ccccc2SC1c1ccccc1 (stereo not given),inactive
23,COc1ccc(-c2nc3ccc(C)cn3c2Cc2cccc(F)c2)cc1OC,inactive
24,CC(=O)Nc1cccc(C(=O)OCC(=O)Nc2ccc(Cl)cn2)c1,inactive

row,Compound,outcome
1,CC(=O)Nc1cccc(/C(C)=N/NC(=O)c2cccc(S(=O)(=O)N3CCCC3)c2)c1,inactive
2,O=C(C1CCOCC1)N1[C@H](CO)[C@@H](c2ccccc2)C12CN(Cc1cccnc1)C2,inactive
3,COC(=O)Cc1ccc(OC2(C)CCN(Cc3csc4ccccc34)C2)cc1 (stereo not given),inactive
4,COc1ccc(Cc2nnc(NC(=O)c3ccccc3Cl)s2)cc1OC,inactive
5,COC(=O)CCc1cccc(CCC(=O)OC)c1,inactive
6,C[C@@H](NC(=O)C[C@@H]1CC[C@H]2[C@@H](COC[C@H](O)CN2C(=O)Nc2ccccc2)O1)c1ccccc1,inactive
7,Cc1ccc(S(=O)(=O)NC(=O)C2(C)CCN2C(=O)c2ccc(C(F)(F)F)nc2C)cc1 (stereo not given),inactive
8,O=S(=O)(c1cnc(Cl)c(Cl)c1)N1CCc2ccccc21,inactive
9,Cc1ccc(-c2csc(NC(=O)c3ccc(S(=O)(=O)N4CCc5ccccc54)cc3)n2)cc1,inactive
10,COCCNC(=O)C[C@@H]1C[C@H]2c3cc(NC(=O)Nc4ccc(OC)cc4)ccc3O[C@H]2[C@@H](CO)O1,inactive
11,COc1ccc(CC(=O)OCC(=O)NCCNC(=O)COC(=O)Cc2ccc(OC)cc2)cc1,inactive
12,C[C@H](CCC(=O)O)[C@H]1CC[C@H]2[C@@H]3CC[C@@H]4C[C@H](O)CC[C@]4(C)[C@H]3C[C@H](O)[C@]12C,inactive
13,CC(Oc1ccc(Cl)cc1Cl)C(=O)NCCCN1CCOCC1 (stereo not given),inactive
14,Cc1oc2c(C)c3oc(=O)c(CCC(=O)NCCN4CCOCC4)c(C)c3cc2c1C,inactive
15,O=C(NC1CCCCC1)N[C@H]1C=C[C@@H](CC(=O)N2CCOCC2)O[C@@H]1CO,inactive
16,CN(CC(=O)Nc1ccccc1C(=O)NC1CC1)Cc1ccccc1F,inactive
17,CCCCCC(=O)NC1CCCCN(C)C1=O (stereo not given),inactive
18,CC(=O)NCCNc1nc(NCc2cccs2)nc2ccsc12,inactive
19,COc1ccc(N2CCN(Cc3nc4c(c(=O)[nH]c(=O)n4C)n3Cc3cccc(Cl)c3)CC2)cc1,inactive
20,NC(c1csc(NC(=O)Nc2cccc(Cl)c2)n1)C1CCCCC1 (stereo not given),inactive
21,Cc1ccc(Cn2cc(CN3CC(N(C)C)CS3(=O)=O)nn2)cc1 (stereo not given),inactive
22,CC(C)(C)OC(=O)NC(CC(=O)OCc1ccccc1)C(=O)O (stereo not given),inactive
23,O=C(O)C(Cc1ccc(Cl)cc1)NS(=O)(=O)c1ccc(Cl)cc1 (stereo not given),inactive
24,O=S(=O)(c1ccc(=S)[nH]c1)N1CCN(Cc2ccccc2)CC1,inactive

row,Compound,outcome
1,O=C(O)C1C2C=CC(C2)C1C(=O)NCc1ccccc1 (stereo not given),inactive
2,O=C(Nc1cc(F)cc(F)c1)c1sc(Cl)nc1-c1ccccc1,inactive
3,CCS(=O)(=O)N1CCC2(CC1)OCCN2S(=O)(=O)c1ccccc1,inactive
4,NC(=O)C1CCN(C(=O)C2(NC(=O)Nc3cccc(F)c3)CCCCC2)CC1,inactive
5,CCCCN1C[C@H](Cc2ccccc2)[C@@H](CC(=O)NCc2ccc(OC)cc2)C1=O,inactive
6,COc1ccc(CNC(=O)C[C@H]2C(=O)N(Cc3ccccc3)C[C@@H]2Cc2ccccc2)cc1,inactive
7,CCCCn1nc(C(=O)Nc2ccc3c(c2)OCO3)c2ccccc2c1=O,inactive
8,CO[C@@H]1CN(C)C(=O)c2ccc(NS(=O)(=O)c3cccc(F)c3)cc2OC[C@@H](C)N(C(=O)Cc2cccnc2)C[C@H]1C,inactive
9,COc1ccc(-c2csc(C(C)(O)c3ccc(F)c(F)c3)n2)cc1OC (stereo not given),inactive
10,COc1cc(NC(=O)c2nccn2C)cc(C(=O)Nc2cccc(C(F)(F)F)c2)c1,inactive
11,COc1ccc(CCC(=O)Nc2cc(S(=O)(=O)N3CCOCC3)ccc2OC(C)C)cc1,inactive
12,COc1ccc(NC(=O)CN2CCc3ccccc3C2)cc1S(=O)(=O)N1CCOCC1,inactive
13,CCCNC(=O)N1CC2(C1)CN(Cc1cccc(F)c1)[C@@H](CO)c1[nH]c3cc(OC)ccc3c12,inactive
14,C[C@@H](NC(=O)[C@@H]1[C@@H](CO)[C@@H]2Cn3c(cccc3=O)[C@@H]2N1CC1CCCC1)c1ccccc1,inactive
15,CC(Oc1ccc2ccc(=O)oc2c1)C(=O)NC(Cc1c[nH]c2ccc(O)cc12)C(=O)O (stereo not given),inactive
16,O=C(N[C@@H]1CC[C@H](CCNC(=O)C2CCCCC2)O[C@@H]1CO)c1ccccn1,inactive
17,CCCc1cc(CNC(=O)C2CCC(=O)N(CCc3cccc(F)c3)C2)on1 (stereo not given),inactive
18,COc1ccc(CCN2CC(C(=O)NCCc3ncccc3C)CCC2=O)cc1 (stereo not given),inactive
19,Nc1ccc2oc(-c3ccccc3Cl)cc(=O)c2c1O,inactive
20,COc1ccc(Cl)cc1-c1cc(C(=O)N[C@H](C)c2ccccc2)[nH]n1,inactive
21,Cc1ccc(OCCCCNC(C)c2ccccc2)c(C)c1 (stereo not given),inactive
22,CC(C)c1ccccc1OCCCCN1CCCCC1,inactive
23,Cc1cc(O)c(C(C)C)cc1NC(=O)c1ccccc1Cl,inactive
